Laboratory results from PMC5869772, “Quantitative profiling of BATF family proteins/JUNB/IRF hetero-trimers using Spec-seq”.

Experiments:
Experiment in all cases: Spec-seq (EMSA and sequencing of bound and unbound bands); 100 nM BATFx-JUNB, 1 uM dsDNA library, 50 mM K acetate, 20 mM Tris-acetate, 10 mM Mg acetate, 100 ug/ml BSA, pH 7.9, 10% glycerol, 30 min on ice; native 9% PAGE at 4 C; low values mean tight binding
Settings in all cases: protein: recombinant;recombinant; tags: N-terminal mCherry-TEV, cleaved off;C-terminal 6His; copies: 1;1; dsDNA, one strand shown
BATF;JUNB = biological target: T1, BATF;JUNB (human;human, UniProt Q16520;P17275 1-125;148-347, |)
T1 sequence 1: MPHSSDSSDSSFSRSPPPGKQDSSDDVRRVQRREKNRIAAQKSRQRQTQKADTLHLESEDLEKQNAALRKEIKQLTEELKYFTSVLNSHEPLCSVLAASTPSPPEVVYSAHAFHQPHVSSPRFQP
T1 sequence 2: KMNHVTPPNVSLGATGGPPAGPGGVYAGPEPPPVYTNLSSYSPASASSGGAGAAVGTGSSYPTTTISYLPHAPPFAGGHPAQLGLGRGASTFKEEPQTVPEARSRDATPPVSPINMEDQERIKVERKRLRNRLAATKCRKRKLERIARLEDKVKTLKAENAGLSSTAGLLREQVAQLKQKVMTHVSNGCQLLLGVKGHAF
Outline: (§1)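 The protein, at 100 nM, was incubated with 1 μM double-stranded degenerate DNA library for 30 min on ice in NEB Cutsmart buffer with 10% glycerol, then resolved by native 9% PAGE at 4 °C. Excised bound and unbound bands were PCR-barcoded and Illumina-sequenced, and each sequence's relative binding energy in kT is −ln of its bound/unbound read-count ratio.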

BATF2 (bZIP);JUNB = biological target: T2, BATF2 (bZIP);JUNB (human;human, UniProt Q8N1L9;P17275 1-142;148-347, |)
T2 sequence 1: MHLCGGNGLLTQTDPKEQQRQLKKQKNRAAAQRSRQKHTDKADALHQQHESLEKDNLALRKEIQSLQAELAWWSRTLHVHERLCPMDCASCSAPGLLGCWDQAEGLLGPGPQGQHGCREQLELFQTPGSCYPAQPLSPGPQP
T2 sequence 2: T1 sequence 2
Outline: as §1

BATF3;JUNB = biological target: T3, BATF3;JUNB (human;human, UniProt Q9NR55;P17275 1-127;148-347, |)
T3 sequence 1: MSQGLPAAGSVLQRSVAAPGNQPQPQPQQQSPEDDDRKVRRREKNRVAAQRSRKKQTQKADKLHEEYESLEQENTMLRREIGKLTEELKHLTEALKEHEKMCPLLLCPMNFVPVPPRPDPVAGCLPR
T3 sequence 2: T1 sequence 2
Outline: as §1

Sequence	binding signal (BATF;JUNB) [kT]	binding signal (BATF2 (bZIP);JUNB) [kT]	binding signal (BATF3;JUNB) [kT]
GATAGTCTCATTTTCACCCCGTGAAAAAGAGTCATTGTTCCATTACAGTATCTGT	-0.185	0.233	0.0775
GATAGTCTCATTTTCACCCCGTGAAACTGTGTCATTGTTCCATTACAGTATCTGT	-0.318	0.116	-0.22
GATAGTCTCATTTTCACCCCGTGAAACCGAGTCATTGTTCCATTACAGTATCTGT	-0.617	0.173	-0.192
GATAGTCTCATTTTCACCCCGTGAAATGACGTGATTGTTCCATTACAGTATCTGT	-0.588	-0.181	-1.06
GATAGTCTCATTTTCACCCCGTGAAACGAGTCATTTGTTCCATTACAGTATCTGT	-0.477	0.283	-0.111
GATAGTCTCATTTTCACCCCGTGAAATGAGACATTTGTTCCATTACAGTATCTGT	0.216	1.21	0.604
GATAGTCTCATTTTCACCCCGTGAAATGATTCATTTGTTCCATTACAGTATCTGT	-0.784	-0.369	-0.839
GATAGTCTCATTTTCACCCCGTGAAATGAGTCAATTGTTCCATTACAGTATCTGT	-0.554	0.156	-0.486
GATAGTCTCATTTTCACCCCGTGAAATCACGTCATTGTTCCATTACAGTATCTGT	-0.743	-0.494	-1.33
GATAGTCTCATTTTCACCCCGTGAAATGAGCCAGTTGTTCCATTACAGTATCTGT	0.487	1.33	1.1
GATAGTCTCATTTTCACCCCGTGAAATGACGCACTTGTTCCATTACAGTATCTGT	-0.31	0.227	-0.203
GATAGTCTCATTTTCACCCCGTGAAATGACTCACTTGTTCCATTACAGTATCTGT	-0.778	-0.378	-0.943
GATAGTCTCATTTTCACCCCGTGAAAGAGAGTCATTGTTCCATTACAGTATCTGT	-0.0937	0.318	0.155
GATAGTCTCATTTTCACCCCGTGAAATGCGTCATTTGTTCCATTACAGTATCTGT	-0.941	-0.434	-1.03
GATAGTCTCATTTTCACCCCGTGAAATGACTGATTTGTTCCATTACAGTATCTGT	-0.224	0.321	0.106
GATAGTCTCATTTTCACCCCGTGAAATGACATCATTGTTCCATTACAGTATCTGT	-0.531	-0.296	-1.1
GATAGTCTCATTTTCACCCCGTGAAAGCGAGTCATTGTTCCATTACAGTATCTGT	-0.514	0.234	-0.148
GATAGTCTCATTTTCACCCCGTGAAATTCAGTCATTGTTCCATTACAGTATCTGT	-0.317	0.285	-0.0636
GATAGTCTCATTTTCACCCCGTGAAATGACTCCGTTGTTCCATTACAGTATCTGT	0.0406	0.724	0.582
GATAGTCTCATTTTCACCCCGTGAAATGACTCGATTGTTCCATTACAGTATCTGT	-0.328	0.519	0.109
GATAGTCTCATTTTCACCCCGTGAAATTGAGTCATTGTTCCATTACAGTATCTGT	-0.981	-0.804	-1.45
GATAGTCTCATTTTCACCCCGTGAAATAAGTCATTTGTTCCATTACAGTATCTGT	-0.248	0.152	-0.202
GATAGTCTCATTTTCACCCCGTGAAAGGAGTCATTTGTTCCATTACAGTATCTGT	-0.0687	0.569	0.243
GATAGTCTCATTTTCACCCCGTGAAATGAGTCCCTTGTTCCATTACAGTATCTGT	0.424	1.38	1.03

Sequence	binding signal (BATF;JUNB) [kT]	binding signal (BATF2 (bZIP);JUNB) [kT]	binding signal (BATF3;JUNB) [kT]
GATAGTCTCATTTTCACCCCGTGAAATGAGTTAGTTGTTCCATTACAGTATCTGT	0.169	0.988	0.772
GATAGTCTCATTTTCACCCCGTGAAATGACTCGTTTGTTCCATTACAGTATCTGT	-0.0971	0.491	0.243
GATAGTCTCATTTTCACCCCGTGAAATGAGTGATTTGTTCCATTACAGTATCTGT	0.0243	0.704	0.444
GATAGTCTCATTTTCACCCCGTGAAAGTGGGTCATTGTTCCATTACAGTATCTGT	0.393	0.822	0.613
GATAGTCTCATTTTCACCCCGTGAAATAGAGTCATTGTTCCATTACAGTATCTGT	-0.357	0.163	-0.29
GATAGTCTCATTTTCACCCCGTGAAATGAGTCGATTGTTCCATTACAGTATCTGT	-0.215	1.01	0.391
GATAGTCTCATTTTCACCCCGTGAAATGAGTAATTTGTTCCATTACAGTATCTGT	-0.4	0.147	-0.208
GATAGTCTCATTTTCACCCCGTGAAAAGGAGTCATTGTTCCATTACAGTATCTGT	-0.134	0.436	0.185
GATAGTCTCATTTTCACCCCGTGAAATGACTCATTTGTTCCATTACAGTATCTGT	-0.896	-0.796	-1.24
GATAGTCTCATTTTCACCCCGTGAAATGAGTGAATTGTTCCATTACAGTATCTGT	0.0809	0.83	0.58
GATAGTCTCATTTTCACCCCGTGAAAATGCGTCATTGTTCCATTACAGTATCTGT	-1.01	-0.552	-1.11
GATAGTCTCATTTTCACCCCGTGAAAATGAGTCATTGTTCCATTACAGTATCTGT	-1.25	-1.01	-1.35
GATAGTCTCATTTTCACCCCGTGAAATGAGTCTTTTGTTCCATTACAGTATCTGT	0.0504	1.04	0.768
GATAGTCTCATTTTCACCCCGTGAAATGAGCCAATTGTTCCATTACAGTATCTGT	0.591	1.4	0.829
GATAGTCTCATTTTCACCCCGTGAAACGACGTCATTGTTCCATTACAGTATCTGT	-0.501	-0.195	-1.03
GATAGTCTCATTTTCACCCCGTGAAATGAGACAGTTGTTCCATTACAGTATCTGT	0.654	1.32	1.06
GATAGTCTCATTTTCACCCCGTGAAACTAAGTCATTGTTCCATTACAGTATCTGT	-0.15	0.261	-0.118
GATAGTCTCATTTTCACCCCGTGAAATGACTCCCTTGTTCCATTACAGTATCTGT	0.214	0.862	0.785
GATAGTCTCATTTTCACCCCGTGAAATGAGTAACTTGTTCCATTACAGTATCTGT	-0.237	0.714	0.295
GATAGTCTCATTTTCACCCCGTGAAATGACGCAATTGTTCCATTACAGTATCTGT	-0.574	-0.276	-1.27
GATAGTCTCATTTTCACCCCGTGAAATTAGTCATTTGTTCCATTACAGTATCTGT	-0.885	-0.599	-1.19
GATAGTCTCATTTTCACCCCGTGAAATGAGACACTTGTTCCATTACAGTATCTGT	0.71	1.71	1.3
GATAGTCTCATTTTCACCCCGTGAAATGAGTCAGTTGTTCCATTACAGTATCTGT	-0.773	-0.0533	-0.715
GATAGTCTCATTTTCACCCCGTGAAATGAGGCAGTTGTTCCATTACAGTATCTGT	0.781	1.36	1.27

Sequence	binding signal (BATF;JUNB) [kT]	binding signal (BATF2 (bZIP);JUNB) [kT]	binding signal (BATF3;JUNB) [kT]
GATAGTCTCATTTTCACCCCGTGAAATGACTTCATTGTTCCATTACAGTATCTGT	-0.183	0.172	-0.643
GATAGTCTCATTTTCACCCCGTGAAATGACTTACTTGTTCCATTACAGTATCTGT	0.0298	0.563	0.342
GATAGTCTCATTTTCACCCCGTGAAATGAGGTCATTGTTCCATTACAGTATCTGT	-0.348	0.096	-1.09
GATAGTCTCATTTTCACCCCGTGAAATGACGTCCTTGTTCCATTACAGTATCTGT	0.097	0.602	-0.0593
GATAGTCTCATTTTCACCCCGTGAAAGGACGTCATTGTTCCATTACAGTATCTGT	-0.227	0.108	-0.474
GATAGTCTCATTTTCACCCCGTGAAATGACTCTATTGTTCCATTACAGTATCTGT	-0.0428	0.602	0.236
GATAGTCTCATTTTCACCCCGTGAAATGACACAATTGTTCCATTACAGTATCTGT	0.0803	0.413	-0.063
GATAGTCTCATTTTCACCCCGTGAAATGGCGTCATTGTTCCATTACAGTATCTGT	-0.631	-0.0754	-1.11
GATAGTCTCATTTTCACCCCGTGAAATGACGTCTTTGTTCCATTACAGTATCTGT	-0.0562	0.447	-0.318
GATAGTCTCATTTTCACCCCGTGAAATGAGTCGCTTGTTCCATTACAGTATCTGT	0.025	1.18	0.711
GATAGTCTCATTTTCACCCCGTGAAATTGGGTCATTGTTCCATTACAGTATCTGT	0.183	0.516	-0.0123
GATAGTCTCATTTTCACCCCGTGAAAGTAAGTCATTGTTCCATTACAGTATCTGT	-0.0818	0.203	-0.041
GATAGTCTCATTTTCACCCCGTGAAATGACTCAGTTGTTCCATTACAGTATCTGT	-0.786	-0.202	-0.697
GATAGTCTCATTTTCACCCCGTGAAACTCAGTCATTGTTCCATTACAGTATCTGT	-0.328	0.236	0.0164
GATAGTCTCATTTTCACCCCGTGAAATAACGTCATTGTTCCATTACAGTATCTGT	-0.467	-0.287	-1.09
GATAGTCTCATTTTCACCCCGTGAAAGTCAGTCATTGTTCCATTACAGTATCTGT	-0.0489	0.348	0.152
GATAGTCTCATTTTCACCCCGTGAAAATTAGTCATTGTTCCATTACAGTATCTGT	-1.07	-0.658	-1.24
GATAGTCTCATTTTCACCCCGTGAAATGAAGTCATTGTTCCATTACAGTATCTGT	-0.461	0.0362	-0.997
GATAGTCTCATTTTCACCCCGTGAAATGACTCAATTGTTCCATTACAGTATCTGT	-0.531	-0.145	-0.634
GATAGTCTCATTTTCACCCCGTGAAATGAGGCAATTGTTCCATTACAGTATCTGT	0.661	1.12	0.808
GATAGTCTCATTTTCACCCCGTGAAATGACTGAGTTGTTCCATTACAGTATCTGT	-0.132	0.387	0.26
GATAGTCTCATTTTCACCCCGTGAAATGACTCTTTTGTTCCATTACAGTATCTGT	0.109	0.673	0.524
